# A selection: hits, their analogues and other compounds. The true share with any hit is near 2.2%.
# TrxR1 substrate: substrates of rat thioredoxin reductase 1; O89049; 390,000 compounds, 0.01% hits; purified TrxR1 substrate turnover, NADPH consumption readout; Potency, µM (titrated, usually from 114 µM), for inactives: at the highest dose activity change, negative = substrate turnover; further: potency means the concentration at half of the fitted maximal effect; on the % scale 0 is the no-effect control and ±100 the full control effect; nearly all actives have a fitted effect of over 50% in size
#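 Rat TrxR1, dispensed at 90 nM, was prereduced with 400 uM NADPH (final) for 5 min at ~22 deg C, then incubated with compound 15 min before 400 uM selenite. A first-read NADPH fluorescence drop versus no-compound background flagged substrates.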
# Giardia kill: kills Giardia lamblia; Giardia lamblia trophozoite viability; activity change, % at 7.66 µM, hits read low; 340,000 compounds, 0.15% hits; AID 540267; in the data active means activity change below about -80%; inconclusive means between about -30% and that limit;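 further: parasites exposed to compound for two days anaerobically before the ATP read; on the % scale 0 is the no-effect control and ±100 the full control effect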
#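 Trophozoites 100 cells/well + cpd; 48 hrs, 37 deg C, anaerobic. ATPLite 1-Step added, 15-30 min RT, luminescence read (ATP-based viability).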
# mIDH1 inhibitor: inhibitors of human mutant IDH1 R132H. IDH1-R132H enzyme, NADPH consumption, diaphorase/resazurin fluorescence. Potency, µM (series often up to 76.6 µM), without a hit: at the highest dose activity change, negative = inhibition, actives largely listed as inhibitors. 390,000 compounds, 0.093% hits; further: potency means the concentration at half of the fitted maximal effect; on the % scale 0 is the no-effect control and ±100 the full control effect; nearly all actives have a fitted effect of over 65% in size
# Target sequence (O75874 whole entry R132H, stated change not applied): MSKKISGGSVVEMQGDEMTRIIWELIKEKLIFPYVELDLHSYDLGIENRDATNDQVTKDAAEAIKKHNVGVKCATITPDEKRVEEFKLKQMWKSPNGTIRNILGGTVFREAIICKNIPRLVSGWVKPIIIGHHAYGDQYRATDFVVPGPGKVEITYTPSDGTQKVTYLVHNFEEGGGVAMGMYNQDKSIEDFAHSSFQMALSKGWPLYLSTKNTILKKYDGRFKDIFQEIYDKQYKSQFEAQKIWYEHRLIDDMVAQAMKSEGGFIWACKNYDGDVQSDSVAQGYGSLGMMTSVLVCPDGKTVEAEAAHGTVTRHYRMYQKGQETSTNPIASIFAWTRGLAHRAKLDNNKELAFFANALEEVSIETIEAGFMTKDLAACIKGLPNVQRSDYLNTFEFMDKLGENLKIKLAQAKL
#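 IDH1-R132H (0.5 ug/mL) preincubated 30 min with compound, then NADPH (0.016 mM) and alpha-KG (2 mM) added; 80 min at RT, pH 7.5. Remaining NADPH coupled via diaphorase/resazurin to fluorescence (540/590 nm); concentration-response curves normalized to no-enzyme control.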
# TrxR1 inh: rat TrxR1 inhibition. O89049. recombinant rTrxR1, NADPH fluorescence consumption, selenite substrate. Potency, µM (doses to about 114 µM), without a hit: at the top dose activity change, negative = inhibition, most hits filed as inhibitors. 390,000 compounds, 1% hits. AID 588453; further: potency means the concentration at half of the fitted maximal effect; on the % scale 0 is the no-effect control and ±100 the full control effect; nearly all actives have a fitted effect of over 65% in size
#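 Rat TrxR1 (90 nM in the dispensed reagent) was pre-reduced with 400 uM NADPH for 5 min at room temperature, then incubated with compound for 15 min. After 400 uM selenite was added, NADPH fluorescence (Ex 340/Em 450 nm) was followed for 8 min.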
# IL-2 act: IL-2 activation; AID 652025; activation, % (series mostly up to about 46 µM); IL-2 activation reporter assay, cell-based qHTS; stimulated with anti-CD3/CD4/CD28 beads; in transgenic mouse T cells; 360,000 compounds, 0.065% hits; in the data active means activation above about 50%; inconclusive means mostly about 30% to 49%; further: 0% is about no effect
#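 Readout: EGFP and DsRed signals by fluorescent plate cytometry. Unstimulated transgenic mouse T cells received compound 60 min before antibody-bead stimulation, then incubated 18 h at 37 degrees C.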
# BRCA1 expr up: BRCA1 expression activation; MCF7-BRCA1-FFLuc reporter, luminescence, 48 h; response scale: scaled: vehicle 0%, 10 µM genistein 100%; Potency, µM (series often up to 46.1 µM), for the others: at the highest dose activation, actives largely listed as activators; 380,000 compounds, 1.1% hits; AID 624202; further: potency means the concentration at half of the fitted maximal effect; nearly all actives have a fitted effect of over 80% in size
#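 MCF7 cells carrying a BRCA1-firefly luciferase reporter (2000 cells/well, phenol-red free MEM) were attached for 2 h at 37 °C, then given compounds for 48 h. Luminescence was read 15 min after luciferase reagent; activity normalized to genistein (10 microM) and DMSO.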
# The depositor's hits bear a star; ? = inconclusive; nt = no result shown; ! = not active in a repeat; [ ] = dose if it differs, or a comment. Unless noted, the call rests on the fitted dose curve; in most records, active means well fitted curve in the direction sought with a large enough effect; inconclusive means small, poorly fitted or top-dose-only effect, or another doubt; inactive means no such curve, though single readings can be large; an effect the other way counts as inactive or inconclusive.
SMILES,TrxR1 substrate,Giardia kill,mIDH1 inhibitor,TrxR1 inh,IL-2 act,BRCA1 expr up
CC(C)CC(=O)N1C/C=C\C[C@@H](c2ccc(Cl)cc2)N(Cc2ccc(Cl)cc2)C(=O)[C@@H]1Cc1ccccc1,1.1%,nt,nt,7.7%,nt,nt
CNc1cccc(-c2ccccc2C(C)=O)n1,nt,nt,nt,nt,0.8,-9.8%
Cc1ccsc1C(=O)NCCc1c[nH]c2ccccc12,-2.0%,6.5,-1.7%,11.0%,-0.7,12.6µM*
Nc1c(N=O)c(=O)[nH]c(=O)n1-c1ccccc1,-12.1%,-26.5,0.9%,7.5%[57.1 µM],-4.0,-14.3%
CCC1(C(=O)OC)NC(c2ccco2)C2C(=O)N(c3ccccc3)C(=O)C21 (stereo not given),9.3%[57.1 µM],-7.4,-4.2%,?,-1.7,48.0%
COc1cc(/C=C/C(=O)c2ccc([N+](=O)[O-])o2)ccc1O,-0.8%,-11.8,3.2%,7.94µM*,0.0,-45.0%
O=C(NCCc1ccccc1)c1cccc(NC(=O)C2CC2)c1,-2.1%,12.6,5.1%[38.3 µM],9.2%,-0.4,6.31µM*
Cc1ccc2nc(N/N=C\c3ccc([N+](=O)[O-])o3)nc(-c3ccccc3)c2c1,-10.9%[57.1 µM],-98.9*,-6.7%,?,-0.1,-104.7%
Fc1ccccc1NC(=S)NCCc1cccc(Cl)c1,0.3%,-10.9,-0.4%,-6.5%,-0.6,7.94µM*
Cc1ccsc1/C=N/NC(=O)c1ccc(-n2cccc2)cc1,-3.2%[57.1 µM],5.7,-2.6%,6.1%[57.1 µM],2.7,11.2µM*
O=C(O)Cn1cc(/C=C/[N+](=O)[O-])c2ccccc21,-4.3%[57.1 µM],2.2,-6.9%,-39.9%,1.0,-17.8%
CCCN1C(=O)S/C(=C\c2ccc(N3CCOCC3)o2)C1=O,-6.2%[57.1 µM],6.7,10.8%,7.94µM*,1.3,-19.7%
CCC(Sc1nnc(C)n2c1cc1occc12)C(=O)Nc1ccccc1OC (stereo not given),0.7%,nt,0.0%,13.6%,nt,nt
CCOc1ccccc1NC(=O)c1c(NC(=O)c2ccccc2)sc2c1CCCC2,7.1%,nt,8.3%,3.5%,nt,nt
CCC(=O)Nc1nc(CC(=O)Nc2ccccc2OC)cs1,-8.6%[57.1 µM],5.4,7.1%,7.9%[57.1 µM],-4.1,-1.2%
CN(C)CCCNC(=O)/C(=N\O)c1ccccc1,2.5%,1.8,0.0%,2.8%,-0.4,-0.7%
COc1cc(C(F)(F)F)ccc1C(=O)NCCc1ccco1,3.8%,-3.5,9.2%,6.0%,1.1,6.31µM*
Cn1c(SCC(=O)c2ccccc2)nnc1-c1ccccn1,1.2%,-5.2,0.0%,-1.8%,0.5,11.2µM*
C/C(=N\NC(=O)C1CC1)c1ccc(Cl)c(Cl)c1,-1.1%[57.1 µM],19.1,-0.8%,8.4%[57.1 µM],-1.5,63.7%
Cc1ccc(S(=O)(=O)/N=C(/NC(=S)Nc2ccccc2)c2ccccc2)cc1,0.6%,1.2,4.4%,8.91µM*,0.1,?
CCC(=O)Oc1oc(-c2ccccc2)nc1C=Nc1ccc(C)cc1,5.4%[11.4 µM],-3.5,-2.6%,7.3%[11.4 µM],1.2,-22.9%
CC1CCCN(C(=S)NCCc2ccccc2)C1 (stereo not given),-6.9%[57.1 µM],-2.0,-4.6%,-5.6%,-2.1,10µM*
Cc1ccc(NC2=CC(=O)C(=O)c3ccccc32)cc1,0.7%[57.1 µM],-3.0,11.8%,-1.2%[57.1 µM],-3.6,-116.3%
O=C(O)c1ccc2nc(-c3ccco3)c(-c3ccco3)nc2c1,14.6%,-2.5,-1.5%,2.24µM*,-0.7,-2.6%
CCOc1ccc(C(=O)Nc2ccc(-c3nc4ccccc4[nH]3)cc2)cc1[N+](=O)[O-],-10.0%,-4.8,9.6%,-2.3%,0.1,3.16µM*!
O=C(CSCc1ccccc1)N1CCN(c2ccc(F)cc2)CC1,6.5%,11.9,2.9%,20.2%,-1.9,26.0%
Cc1cc(C)c2sc(NC(=O)c3ccc([N+](=O)[O-])o3)nc2c1,5.5%[57.1 µM],-81.2*,5.2%,5.1%[57.1 µM],-2.2,-1.1%
CCOc1ccc(CCNC(=O)Cn2ccc3cc(S(=O)(=O)N4CCCCC4)ccc32)cc1,5.8%,nt,9.4%,51.4%,nt,nt
Cn1cccc1C(=O)NCCc1ccc(Cl)cc1,2.0%,-29.6,2.0%,20.2%,1.7,7.08µM*
O=c1c2oc3ccccc3c2n(Cc2ccccc2Cl)c(=O)n1Cc1ccco1,0.0%,nt,0.0%,?,nt,nt
